Data published in PubChem BioAssay AID720647 (Broad Institute, 2013).
The campaign covered roughly 380,000 compounds. About 1,300 (0.34%) were called active. The list comes from a sample in which actives are over-represented; it also holds similar structures and randomly drawn compounds. A number with no mark means an inactive call.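 The calls were made as follows: active = drop in luminescence signal, shown as inhibition above about 50% in the replicate tests (limit read from the data, passing the limit was not always enough); inconclusive = probably only some replicates passing the limit; inactive = the rest.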

Tested on: Drosophila bursicon receptor LGR2 (rickets)
Test: LGR2 cAMP reporter signal reduction – cell-based, HEK293, CRE-luciferase reporter, bursicon stimulation, primary screen (AID 720647);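 also: agonist challenge used bursicon conditioned medium at about half maximal strength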
Details: bursicon-stimulated, 4 h, at 9.99 µM, hits give high values

SMILES	inhibition
COc1ccc(-c2cn(CC[C@H]3CC[C@@H](N)[C@H](CO)O3)nn2)cc1	-5.75%
C[C@H]1CCCCO[C@H](CN(C)C(=O)Nc2ccccc2)[C@@H](C)CN([C@@H](C)CO)C(=O)c2cc(NC(=O)CCC(F)(F)F)ccc2O1	8.75%
Cc1cccc(-n2ncc(Cl)c(Cl)c2=O)c1	103% (active)
C[C@H](CO)N1C[C@H](C)[C@H](CN(C)Cc2ccncc2)Oc2ccc(NC(=O)C3CCCCC3)cc2CC1=O	10.2%
COc1ccc(-c2nc(-c3ccccc3)no2)c(OC)c1	91.2% (active)
CCOc1cc(C(=O)OCC(=O)Nc2cccc(C)c2)ccc1OCC(=O)N1CCOCC1	16.2%
COCCCN(C(=O)Cn1ncc2c(=O)oc3ccc(C)cc3c21)C(C)c1ccncc1 (stereo not drawn)	0.725%
O=C(C[C@H]1C=C[C@H](NC(=O)CC2CC2)[C@@H](CO)O1)NCc1ccccc1	-1.04%
CN1[C@H](C(=O)N2CCc3ccccc3C2)[C@@H](CO)[C@@H]2Cn3c(ccc(-c4cncnc4)c3=O)[C@@H]21	1.15%
CCCCCCCCn1c2c(c(=N)c3c1CCC3)CCCC2	52.6% (active)
CC=Cc1ccc2n(c1=O)C[C@H]1[C@H](CO)[C@@H](C(=O)NC3CCCC3)N(Cc3cccnc3)[C@@H]21 (mixture of isomers)	5.27%
Cc1ccc(NC(=O)C2CCCN2C(=O)OCc2ccccc2)cc1C (stereo not drawn)	1.81%
C[C@@H]1CN([C@@H](C)CO)S(=O)(=O)c2ccc(C#CCN(C)C)cc2O[C@H]1CN(C)C(=O)C1CC1	6.68%
CO[C@@H]1CN(C)C(=O)c2cc(NS(C)(=O)=O)ccc2OC[C@@H](C)N(C(=O)C2CCC2)C[C@@H]1C	-11.1%
CCNC(=O)C[C@@H]1CC[C@H]2[C@@H](COC[C@@H](O)CN2C(=O)c2cc(Cl)cc(Cl)c2)O1	11.4%
Cc1ccc(N/C=C/C(=O)c2ccccc2)cc1C	74.5% (active)
COc1ccc2c3c([nH]c2c1)[C@@H](CO)N(C)CC31CCN(S(=O)(=O)c2ccc(C)cc2)CC1	0.296%
O=C(O)c1ccc(N/N=C/c2ccc3ncccc3c2)cc1	88.1% (active)
Cc1ccc(S(=O)(=O)N(C)C[C@@H]2Oc3ncc(-c4cc5ccccc5o4)cc3C(=O)N([C@H](C)CO)C[C@@H]2C)cc1	4.4%
C=CCn1c(C)cc(C2=NNC(=NCC)SC2)c1C	84.5% (active)
CSc1ncnc2c1ncn2CC(=O)C1CCC2C3CCC4=CC(=O)CCC4(C)C3CCC12C (stereo not drawn)	89.8% (active)
COc1cccc2cc(/C(C)=N/NC(=O)c3ccco3)oc12	-27.1%
N#C[C@@H]1[C@H](c2ccc(C#Cc3ccccc3F)cc2)[C@H](CO)N1C(=O)C1CCCCC1	74.8% (active)
CCN1[C@@H]2Cn3c(ccc(-c4cccc(OC)c4)c3=O)[C@H]1[C@@H](C(=O)N(C)C)[C@@H]2CO	-2.29%
COC(=O)C[C@H]1CC[C@H](NC(=O)Nc2ccc(C(F)(F)F)cc2)[C@H](CO)O1	-0.777%
CC(C)C(=O)NC(NC(=S)NC1CCS(=O)(=O)C1)C(Cl)(Cl)Cl (stereo not drawn)	-0.282%

SMILES	inhibition
C[C@@H]1CN([C@@H](C)CO)C(=O)c2cc(NS(=O)(=O)c3ccccc3)ccc2O[C@H]1CN(C)S(=O)(=O)c1ccc(Cl)cc1	13.5%
C[C@H]1CN([C@@H](C)CO)C(=O)CCCn2nncc2CO[C@@H]1CN(C)S(=O)(=O)c1ccccc1C#N	-2.41%
NCCCCCC(=O)N/N=C/c1ccc2nccnc2c1	-0.608%
COc1ccc(-c2ccc(C3[C@@H]4CN(S(=O)(=O)c5cn(C)cn5)C[C@H]3N4)cc2)cc1 (stereo partly drawn)	-3.69%
CCCN1[C@@H]2c3ccc(C4=CCCC4)c(=O)n3C[C@@H]2[C@@H](CO)[C@@H]1C(=O)NCc1ccccn1	-8.46%
CCOC(=O)C1=C(C)c2ccccc2OC1C(=O)OCC (stereo not drawn)	-7.81%
COc1ccc2c3c([nH]c2c1)[C@H](CO)N(Cc1cccc(F)c1)CC31CCN(CC2CC2)CC1	16%
CCn1cc(/C=C(\NC(=O)c2ccc(C)cc2)C(=O)NCCN2CCOCC2)c2ccccc21	-9.89%
Cc1nc(-c2ccccc2)cn2c1nc1ccccc12	3%
CCC(=O)N1CC[C@H]2[C@@H]1c1cc(-c3ccc(C#N)cc3)ccc1N(C)[C@H]2CO	-10.9%
COc1ccc2c(c1)c(=Cc1ccc(N(C)C)cc1)c1cc(-c3ccccc3)[n+](C)n12	102% (active)
N#C[C@@H]1[C@@H](c2ccc(C#Cc3cccc(F)c3)cc2)[C@H](CO)N1C(=O)C1CCOCC1	-34.2%
Cc1ccc2oc(=O)c3cnn(CC(=O)N4CCCCCC4)c3c2c1	15.6%
CC(=O)Nc1ccc(-c2csc(NC(=O)Nc3ccccc3)n2)cc1	94.1% (active)
CCCC#Cc1cnc2c(c1)C(=O)N([C@H](C)CO)C[C@H](C)[C@@H](CN(C)S(=O)(=O)c1ccccc1)O2	-10.8%
Cc1cc(C(=O)CSc2nc(N)cc(=O)[nH]2)c(C)n1-c1cccc(F)c1	1.57%
O=C(C[C@H]1C=C[C@@H](NC(=O)C2CCOCC2)[C@@H](CO)O1)NCC1CCCCC1	25%
Cc1c(C(=O)NCCN(C)C)oc2ccc(S(=O)(=O)N3CCCC3)cc12	-6.68%
CCCC(=O)Nc1ccc2c(c1)C(=O)N(C)C[C@H](OC)[C@H](C)CN(C(=O)c1ccccn1)[C@H](C)CO2	14%
COCC(=O)N1[C@H](C(=O)N2CCN(C)CC2)[C@@H](CO)[C@@H]2Cn3c(ccc(C4=CCCC4)c3=O)[C@@H]21	-13.3%
COc1ccc(S(=O)(=O)N(C)C[C@H]2OCCCC[C@H](C)Oc3ccc(NC(=O)Nc4ccc5c(c4)OCO5)cc3C(=O)N([C@@H](C)CO)C[C@@H]2C)cc1	21.6%
O=C(Nc1ccc2c(c1)[C@H]1C[C@@H](CC(=O)N3CCc4ccccc4C3)O[C@H](CO)[C@H]1O2)Nc1ccccc1F	12.8%
COc1ccc2c3c(n(C)c2c1)[C@H](CO)N(Cc1ccccc1)CC31CN(C(=O)c2ccccc2F)C1	13.5%
C[C@H]1CN([C@@H](C)CO)C(=O)c2cc(C3=CCCCC3)cnc2O[C@@H]1CN(C)C(=O)c1ccc(F)cc1	2.17%
O=S(=O)(Cc1noc(-c2ccc(OC(F)(F)F)cc2)n1)c1ccc(F)cc1	-18.2%
CCOc1ccc(NC(=O)N2CCN(CC)CC2)cc1	-10.6%

SMILES	inhibition
O=C(C[C@H]1C=C[C@@H](NC(=O)Nc2cc(F)ccc2F)[C@H](CO)O1)NCCCN1CCOCC1	-7.04%
O=C(Cc1cccnc1)N1CC(=O)N2[C@H](CO)[C@H](c3ccc(C#CC4CCCC4)cc3)[C@@H]2C1	-25.4%
CC(C)CC#Cc1ccc([C@H]2[C@H]3CN(C(=O)CN4CCOCC4)CC(=O)N3[C@H]2CO)cc1	-1.92%
COc1ccccc1C#Cc1ccc([C@H]2[C@@H](C#N)N(C(=O)C3CCCCC3)[C@@H]2CO)cc1	18.3%
C[C@@H]1CN([C@H](C)CO)C(=O)CCCn2cc(nn2)CO[C@@H]1CN(C)Cc1ccc2cccnc2c1	-3.97%
C[C@@H]1CN([C@@H](C)CO)C(=O)c2cc(NS(=O)(=O)c3ccccc3)ccc2O[C@H]1CN(C)CC1CCCCC1	-4.25%
C[C@@H]1CN([C@H](C)CO)C(=O)Cc2cc(NS(C)(=O)=O)ccc2O[C@@H]1CN(C)C(=O)Nc1ccc2c(c1)OCO2	-12.8%
Cc1cc(C(=O)COc2ccccc2Cl)c(C)n1C1CC1	-70%
N#C[C@@H]1[C@H](c2ccc(C#CC3CCCCC3)cc2)[C@@H](CO)N1S(=O)(=O)c1ccccc1	61.9% (active)
COc1ccccc1-c1cn(CC[C@@H]2CC[C@H](NC(=O)c3ccccc3F)[C@H](CO)O2)nn1	0.819%
COCC(=O)Nc1ccc2c(c1)[C@H]1C[C@@H](CC(=O)NCc3ccccc3F)O[C@H](CO)[C@H]1O2	-12.4%
N#C[C@@H]1N[C@H](CO)[C@@H]1c1ccc(/C=C/c2ccccc2)cc1	-52.3%
CS(=O)(=O)N1[C@H](C#N)[C@H](c2ccc(C#CC3CCCC3)cc2)[C@H]1CO	-37.6%
Cc1ccc2oc(=O)c3cnn(CC(=O)N(Cc4ccco4)C4CCCCC4)c3c2c1	64.3% (active)
CN(C)CCNC(=O)c1ccc(Cl)c2cc3ccccc3nc12	86.6% (active)
C/C(=N/OC(=O)c1c(-c2c(F)cccc2Cl)noc1C)c1cnccn1	32.3%
O=C(NCc1ccc2c(c1)OCO2)c1sccc1Br	-10.3%
C/C(=N/OC(=O)c1cccc(C(F)(F)F)c1)c1cnccn1	16.7%
C[C@@H]1CN([C@@H](C)CO)C(=O)c2cc(C3=CCCC3)cnc2O[C@H]1CN(C)C(=O)c1ccccn1	-11.6%
C[C@H]1CN([C@@H](C)CO)S(=O)(=O)c2ccc(-c3cccc(C#N)c3)cc2O[C@H]1CN(C)CC1CC1	-1.41%
O=c1c2c(nc3cc(-c4cccc(Cl)c4)[nH]n13)CCCC2	53.6% (active)
C=CCN1CCN(C(=O)CCCc2ccccc2)CC1	66.7% (active)
N#CCCN(C(=O)COC(=O)c1ccc2c(c1)OCCO2)c1ccccc1	4.75%
Cc1cc(=O)cc(C)n1-c1ccc(Cl)c(Cl)c1	5.96%
COCC(=O)Nc1ccc2c(c1)OC[C@H](C)N(C(=O)c1cnccn1)C[C@@H](C)[C@@H](OC)CN(C)C2=O	10.6%
O=C(Nc1ccccc1F)N1CC(=O)N2[C@H](C1)[C@H](c1ccc(C#Cc3ccc(F)cc3)cc1)[C@@H]2CO	5.08%
